In ChEMBL document CHEMBL2218924, “A broad activity screen in support of a chemogenomic map for kinase signalling research and drug discovery” (Biochem J, 2013):

Tests used:
[1] = target: Mitogen-activated protein kinase 10 (Homo sapiens) (UniProt P53779); settings: at 10 µM
[2] = target: Vascular endothelial growth factor receptor 2 (Homo sapiens) (UniProt P35968); settings: at 1 µM
[3] = target: Vascular endothelial growth factor receptor 2 (Homo sapiens) (UniProt P35968); settings: at 10 µM
[4] = target: LIM domain kinase 1 (Homo sapiens) (UniProt P53667); settings: at 1 µM
LIM domain kinase 1 (Homo sapiens), sequence (P53667 whole entry, looked up, the tested form may be a part): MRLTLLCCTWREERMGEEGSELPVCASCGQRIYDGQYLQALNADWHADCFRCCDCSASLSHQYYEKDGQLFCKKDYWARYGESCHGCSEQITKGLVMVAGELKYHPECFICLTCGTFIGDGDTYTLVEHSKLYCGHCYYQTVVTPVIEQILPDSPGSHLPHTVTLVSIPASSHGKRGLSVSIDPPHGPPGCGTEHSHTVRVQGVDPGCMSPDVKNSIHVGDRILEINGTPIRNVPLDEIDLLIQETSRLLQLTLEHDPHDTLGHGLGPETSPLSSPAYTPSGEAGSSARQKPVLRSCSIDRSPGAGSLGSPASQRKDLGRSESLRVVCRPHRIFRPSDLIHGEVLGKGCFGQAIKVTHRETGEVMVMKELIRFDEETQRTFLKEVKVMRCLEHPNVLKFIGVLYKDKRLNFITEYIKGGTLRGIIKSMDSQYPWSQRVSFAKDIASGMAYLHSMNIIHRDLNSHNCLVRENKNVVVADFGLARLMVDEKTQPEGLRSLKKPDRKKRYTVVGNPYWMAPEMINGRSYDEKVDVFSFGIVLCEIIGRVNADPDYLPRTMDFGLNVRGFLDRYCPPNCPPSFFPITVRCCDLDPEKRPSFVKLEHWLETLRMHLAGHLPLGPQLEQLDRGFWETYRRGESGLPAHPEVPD

[5] = target: LIM domain kinase 1 (Homo sapiens) (UniProt P53667); settings: at 10 µM
[6] = target: T1, Serine/threonine-protein kinase STK11 (Homo sapiens) (UniProt Q15831); settings: at 1 µM
T1 sequence (whole entry): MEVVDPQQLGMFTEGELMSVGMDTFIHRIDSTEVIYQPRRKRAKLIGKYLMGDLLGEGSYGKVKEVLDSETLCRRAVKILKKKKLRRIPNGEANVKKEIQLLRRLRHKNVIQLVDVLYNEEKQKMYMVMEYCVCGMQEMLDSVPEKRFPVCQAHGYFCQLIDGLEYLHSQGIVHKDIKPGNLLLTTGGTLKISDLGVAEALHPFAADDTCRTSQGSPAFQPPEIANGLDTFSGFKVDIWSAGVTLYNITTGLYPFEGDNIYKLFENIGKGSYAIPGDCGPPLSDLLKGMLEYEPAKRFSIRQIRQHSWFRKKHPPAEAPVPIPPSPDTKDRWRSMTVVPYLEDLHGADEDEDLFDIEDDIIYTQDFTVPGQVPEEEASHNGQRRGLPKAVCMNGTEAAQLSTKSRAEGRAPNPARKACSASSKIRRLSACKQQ

[7] = target: T1, Serine/threonine-protein kinase STK11 (Homo sapiens); settings: at 10 µM
[8] = target: Serine/threonine-protein kinase 10 (Homo sapiens) (UniProt O94804); settings: at 1 µM
Serine/threonine-protein kinase 10 (Homo sapiens), sequence (O94804 whole entry, looked up): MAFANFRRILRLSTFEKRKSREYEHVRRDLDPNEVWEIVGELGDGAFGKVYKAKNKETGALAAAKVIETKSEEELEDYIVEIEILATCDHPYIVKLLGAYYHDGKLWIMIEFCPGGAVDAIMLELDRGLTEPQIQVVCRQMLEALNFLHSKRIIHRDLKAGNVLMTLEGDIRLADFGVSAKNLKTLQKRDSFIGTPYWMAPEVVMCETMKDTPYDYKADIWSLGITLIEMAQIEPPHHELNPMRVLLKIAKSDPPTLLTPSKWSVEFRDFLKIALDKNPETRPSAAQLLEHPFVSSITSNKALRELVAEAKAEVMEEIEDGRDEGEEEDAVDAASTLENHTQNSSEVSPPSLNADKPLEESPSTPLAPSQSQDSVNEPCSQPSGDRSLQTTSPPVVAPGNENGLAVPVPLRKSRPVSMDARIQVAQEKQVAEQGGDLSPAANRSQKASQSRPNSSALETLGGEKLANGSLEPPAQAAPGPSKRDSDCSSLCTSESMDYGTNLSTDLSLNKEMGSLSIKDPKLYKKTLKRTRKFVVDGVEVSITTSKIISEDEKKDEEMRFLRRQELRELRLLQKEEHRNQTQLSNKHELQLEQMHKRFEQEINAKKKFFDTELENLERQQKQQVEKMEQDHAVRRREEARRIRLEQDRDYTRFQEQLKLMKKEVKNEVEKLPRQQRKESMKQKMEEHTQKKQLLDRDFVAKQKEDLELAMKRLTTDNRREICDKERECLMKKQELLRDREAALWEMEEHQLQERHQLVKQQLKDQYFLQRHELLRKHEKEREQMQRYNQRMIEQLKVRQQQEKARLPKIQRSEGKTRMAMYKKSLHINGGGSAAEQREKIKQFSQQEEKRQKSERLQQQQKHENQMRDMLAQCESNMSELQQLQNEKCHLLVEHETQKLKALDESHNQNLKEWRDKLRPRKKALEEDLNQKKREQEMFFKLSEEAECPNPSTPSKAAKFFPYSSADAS

[9] = target: Serine/threonine-protein kinase 10 (Homo sapiens) (UniProt O94804); settings: at 10 µM
[10] = target: Tyrosine-protein kinase Lck (Homo sapiens) (UniProt P06239); settings: at 1 µM
Tyrosine-protein kinase Lck (Homo sapiens), sequence (P06239 2-509 limits assumed): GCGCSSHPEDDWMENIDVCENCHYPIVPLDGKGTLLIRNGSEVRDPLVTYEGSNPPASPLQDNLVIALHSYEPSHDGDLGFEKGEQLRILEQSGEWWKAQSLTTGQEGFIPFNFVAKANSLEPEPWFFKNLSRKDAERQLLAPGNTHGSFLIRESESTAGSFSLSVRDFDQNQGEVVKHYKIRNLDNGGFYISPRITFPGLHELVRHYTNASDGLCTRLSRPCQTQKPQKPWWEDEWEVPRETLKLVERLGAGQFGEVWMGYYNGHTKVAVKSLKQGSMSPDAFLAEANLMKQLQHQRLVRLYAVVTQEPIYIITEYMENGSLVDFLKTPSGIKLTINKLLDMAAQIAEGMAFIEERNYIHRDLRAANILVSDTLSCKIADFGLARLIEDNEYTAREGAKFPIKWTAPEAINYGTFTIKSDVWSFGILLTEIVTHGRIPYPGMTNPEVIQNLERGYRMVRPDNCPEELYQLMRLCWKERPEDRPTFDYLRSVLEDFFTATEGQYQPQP

Vascular endothelial growth factor receptor 2 (Homo sapiens), sequence (P35968 whole entry, the tested form may be a part): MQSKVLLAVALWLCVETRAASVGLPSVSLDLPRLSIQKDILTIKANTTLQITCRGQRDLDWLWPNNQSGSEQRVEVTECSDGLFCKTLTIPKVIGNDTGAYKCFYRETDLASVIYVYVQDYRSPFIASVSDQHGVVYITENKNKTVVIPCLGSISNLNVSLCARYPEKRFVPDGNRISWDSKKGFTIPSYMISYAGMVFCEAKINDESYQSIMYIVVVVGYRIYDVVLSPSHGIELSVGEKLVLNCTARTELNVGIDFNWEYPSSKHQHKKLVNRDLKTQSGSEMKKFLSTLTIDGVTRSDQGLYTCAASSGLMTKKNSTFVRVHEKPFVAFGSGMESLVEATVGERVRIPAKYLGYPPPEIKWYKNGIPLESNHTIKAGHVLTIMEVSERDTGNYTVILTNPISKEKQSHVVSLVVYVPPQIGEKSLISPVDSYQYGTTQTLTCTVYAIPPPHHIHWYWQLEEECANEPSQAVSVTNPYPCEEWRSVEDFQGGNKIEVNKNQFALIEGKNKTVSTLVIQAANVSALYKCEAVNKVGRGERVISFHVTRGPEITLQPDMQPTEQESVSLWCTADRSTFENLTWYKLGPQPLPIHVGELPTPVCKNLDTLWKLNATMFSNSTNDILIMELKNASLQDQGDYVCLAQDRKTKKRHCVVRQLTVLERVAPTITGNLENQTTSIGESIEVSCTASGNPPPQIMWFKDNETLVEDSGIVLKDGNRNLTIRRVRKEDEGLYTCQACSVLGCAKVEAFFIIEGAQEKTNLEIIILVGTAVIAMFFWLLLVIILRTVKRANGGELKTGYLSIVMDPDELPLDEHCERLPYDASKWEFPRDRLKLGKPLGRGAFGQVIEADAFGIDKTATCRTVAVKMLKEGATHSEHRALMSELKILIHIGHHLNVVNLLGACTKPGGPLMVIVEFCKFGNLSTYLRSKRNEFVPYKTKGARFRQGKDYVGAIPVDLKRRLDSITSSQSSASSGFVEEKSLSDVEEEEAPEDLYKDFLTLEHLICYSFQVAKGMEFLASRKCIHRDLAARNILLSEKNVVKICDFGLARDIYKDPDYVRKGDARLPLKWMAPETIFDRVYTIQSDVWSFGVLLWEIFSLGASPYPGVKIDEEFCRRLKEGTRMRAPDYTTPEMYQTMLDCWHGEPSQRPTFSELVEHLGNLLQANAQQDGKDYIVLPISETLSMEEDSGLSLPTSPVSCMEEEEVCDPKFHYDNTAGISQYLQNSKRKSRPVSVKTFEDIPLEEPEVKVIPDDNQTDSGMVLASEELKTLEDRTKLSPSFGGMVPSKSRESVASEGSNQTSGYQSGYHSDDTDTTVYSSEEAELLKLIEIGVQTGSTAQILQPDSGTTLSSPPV
Mitogen-activated protein kinase 10 (Homo sapiens), sequence (P53779 whole entry): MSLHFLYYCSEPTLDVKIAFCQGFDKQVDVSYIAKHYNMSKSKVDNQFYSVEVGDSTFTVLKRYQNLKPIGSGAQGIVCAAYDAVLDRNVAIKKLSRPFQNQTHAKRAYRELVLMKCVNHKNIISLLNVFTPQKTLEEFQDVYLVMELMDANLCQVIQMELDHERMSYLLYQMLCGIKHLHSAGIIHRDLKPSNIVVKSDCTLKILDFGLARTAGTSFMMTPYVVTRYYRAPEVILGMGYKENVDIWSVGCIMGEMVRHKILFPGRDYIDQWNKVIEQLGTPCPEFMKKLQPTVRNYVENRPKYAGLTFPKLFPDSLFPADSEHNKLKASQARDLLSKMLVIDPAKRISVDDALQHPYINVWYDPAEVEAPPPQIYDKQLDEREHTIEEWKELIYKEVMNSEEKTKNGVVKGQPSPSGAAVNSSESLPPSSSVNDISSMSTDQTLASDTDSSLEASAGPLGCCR

Row | SMILES | residual activity [1] [%] | residual activity [2] [%] | residual activity [3] [%] | residual activity [4] [%] | residual activity [5] [%] | residual activity [6] [%] | residual activity [7] [%] | residual activity [8] [%] | residual activity [9] [%] | residual activity [10] [%]
1 | CCCC(=O)Oc1ccc2[nH]c(C(=O)c3cc4ccccc4[nH]3)cc2c1 | 69 | 94 | 70 | 98 | 80 | 98 | 96 | 85 | 96 | 89
2 | NC(=O)Nc1sc(-c2ccc(F)cc2)cc1C(N)=O | 33 | 41 | 6 | 46 | 7 | 92 | 73 | – | – | –
3 | Nc1ncnc2c1c(-c1ccc(Oc3ccccc3)cc1)cn2C1CCCC1 | 81 | 24 | 3 | 72 | 13 | 105 | 91 | 73 | 38 | 1
4 | O=C(CCCc1ccc(-c2ccccc2F)cc1)Nc1ccc(O)cc1 | 94 | 110 | 108 | 96 | 85 | 100 | 97 | 112 | 94 | 99
5 | CC(C)(C)c1nc2c3ccc(F)cc3c3c(=O)[nH]ccc3c2[nH]1 | -7 | 65 | 24 | 98 | 63 | – | – | 72 | 32 | –
6 | COc1ccc2c(c1)c(C1=C(c3c[nH]c4ccccc34)C(=O)NC1=O)cn2CCCN(C)C | 37 | 28 | 3 | 99 | 65 | 101 | 99 | 54 | 22 | –
7 | O=C1NC(=O)C(c2cn(CCCO)c3ncccc23)=C1c1cnccn1 | 86 | 64 | 63 | – | 80 | 85 | 75 | 94 | 80 | –
8 | NC(=O)c1cccc(-c2cc(Nc3ccc(OC(F)(F)F)cc3)ncn2)c1 | – | 100 | 89 | – | 94 | 95 | 98 | – | – | 139
9 | CC(C)[C@H](CO)Nc1nc(Nc2cc(N)cc(Cl)c2)c2ncn(C(C)C)c2n1 | 67 | – | – | – | 85 | – | 72 | 57 | 17 | –
10 | CCOC(=O)c1c(C)[nH]c(/C=C2\C(=O)Nc3ccccc32)c1C | – | 16 | 28 | – | – | – | – | – | – | –
11 | CN([C@@H](Cc1ccc(OS(=O)(=O)c2cccc3cnccc23)cc1)C(=O)N1CCN(c2ccccc2)CC1)S(=O)(=O)c1cccc2cnccc12 | 75 | – | – | 99 | 86 | – | – | – | – | 144
12 | N#Cc1c(NC(=O)c2cccc3ccccc23)sc2c1CCCC2 | 0 | – | 96 | 92 | 82 | 86 | 93 | 90 | 92 | –
13 | O=C(Nc1nc2ccccc2n1CCN1CCOCC1)c1cccc([N+](=O)[O-])c1 | – | – | – | 105 | 88 | 100 | 100 | – | – | –
14 | Nc1nccc(-c2c(-c3ccc(F)cc3)ncn2C2CCNCC2)n1 | 22 | – | – | 64 | 25 | – | – | – | – | –
15 | COc1ccc(-c2cnc3c(-c4ccsc4)cnn3c2)cc1 | – | 88 | 68 | – | – | – | – | – | – | 139
16 | NC(=O)c1ccc(-c2nc(-c3ccc4c(c3)OCCO4)c(-c3ccccn3)[nH]2)cc1 | – | – | – | – | – | – | – | 65 | 68 | –
17 | COc1cc2nccc(Oc3ccc(NC(=O)Nc4cc(C)on4)c(Cl)c3)c2cc1OC | – | – | – | 67 | 14 | 99 | 101 | 8 | 8 | 3
18 | O=C1Cc2c([nH]c3ccc(Br)cc23)-c2ccccc2N1 | – | 74 | 31 | 89 | 80 | 97 | 95 | 96 | 56 | –
19 | COc1ccc(Cl)cc1NC(=O)Nc1cc(C)nc2ccccc12 | 78 | – | – | – | – | – | 95 | 96 | 96 | –
20 | O=C(Nc1ccc(Cl)cc1)c1ccccc1NCc1ccncc1 | 123 | 3 | 4 | – | – | 101 | 99 | 82 | 64 | –

Row | SMILES | residual activity [1] [%] | residual activity [2] [%] | residual activity [3] [%] | residual activity [4] [%] | residual activity [5] [%] | residual activity [6] [%] | residual activity [7] [%] | residual activity [8] [%] | residual activity [9] [%] | residual activity [10] [%]
21 | Cc1cc(C)c(/C=C2\C(=O)Nc3ccccc32)[nH]1 | – | 4 | 2 | – | – | – | – | – | 45 | –
22 | O=C1NC(=O)C(c2cn(CCCn3ccnc3)c3ccccc23)=C1Nc1ccccc1 | 68 | 73 | 22 | – | 41 | 100 | 103 | 21 | 6 | 130
23 | CSc1nc(-c2ccc(F)cc2)c(-c2ccnc(NC(C)c3ccccc3)c2)[nH]1 (stereo not given) | -3 | – | 87 | – | 71 | – | 98 | – | 96 | 85
24 | O=C1C(Cl)=C(N2C(=O)CCC2=O)C(=O)c2ccccc21 | 94 | – | – | 88 | 81 | 94 | 89 | 95 | 90 | 76
25 | O=C1Nc2ccccc2/C1=C\c1c(Cl)[nH]c2ccccc12 | 47 | – | 30 | – | 71 | – | – | 84 | 36 | 83
26 | COc1ccc(COc2ccc(Cc3cnc(N)nc3N)cc2OC)cc1 | – | – | – | – | – | – | – | – | – | 110
27 | O=C1NC(=O)C(c2c[nH]c3ccccc23)=C1c1c[nH]c2ccccc12 | -3 | 16 | 2 | – | 50 | 100 | 97 | 39 | 15 | 78
28 | N#C/C(=C1/Nc2ccccc2S1)c1ccnc(NCCc2cccnc2)n1 | – | – | – | – | – | 96 | 81 | 78 | 39 | –
29 | COc1ccc(CNC(=O)Nc2ncc([N+](=O)[O-])s2)cc1 | 57 | – | – | – | – | – | – | – | – | 80
30 | O=C(c1ccccc1)c1ccc(N2CCOCC2)cc1O | 53 | 99 | 96 | – | 80 | – | – | 91 | 91 | 137
31 | Fc1ccc(-c2nc3n(c2-c2ccncc2)CCS3)cc1 | 7 | – | – | – | – | – | – | – | 99 | –
32 | O=c1cc(N2CCOCC2)oc2c(-c3ccccc3)cccc12 | – | – | – | 101 | 80 | – | – | – | – | –
33 | Oc1cccc(-c2nc(N3CCOCC3)c3oc4ncccc4c3n2)c1 | – | – | – | – | – | – | – | 96 | 87 | –
34 | O=S(=O)(c1cccc2cnccc12)N1CCCNCC1 | – | – | – | – | – | 100 | – | – | – | –
35 | O=C1Cc2c([nH]c3ccc([N+](=O)[O-])cc23)-c2ccccc2N1 | 66 | 52 | 42 | – | – | – | – | 102 | 110 | 22
36 | CC(C)N(CCC(=O)c1ccc2ccccc2c1)Cc1ccccc1 | 84 | – | 85 | – | 85 | – | – | – | – | –
37 | Nc1n[nH]c2nc3ccccc3nc12 | 66 | – | – | 89 | 67 | 126 | 88 | 88 | 78 | –
38 | O=S(=O)(NCCNC/C=C/c1ccc(Br)cc1)c1cccc2cnccc12 | – | – | 62 | 79 | 29 | – | – | 71 | 53 | –
39 | N#C/C(=C\c1ccc(O)c(O)c1)C(=O)NCc1ccccc1 | 72 | – | 87 | – | – | 102 | 100 | – | – | –
40 | O=c1c(-c2ccc(F)cc2)c(-c2ccncc2)[nH]n1-c1ccc(Cl)cc1 | -2 | 102 | 54 | – | – | – | – | – | 99 | –
